Sampled rows, rich in hits. Any-hit rate of the full collection: about 2.8%.
HepG2 tox: qHTS for Inhibitors of TGF-b: Cytotox Counterscreen. HepG2 CAGA-GFP viability, ATP luminescence, 18 h. Potency, µM (highest dose often 46.1 µM), actives largely listed as cytotoxic. actives 0.76% (n = 410,000)
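CellTiter-Glo luminescence gave cytotoxicity after 18 hours at 37 degrees C. The cells were HepG2 CAGA-GFP in 1% FBS DMEM, stimulated with 500 pg/mL TGF-beta after compound addition. %Activity was normalised to no-cell wells (complete cell-killing) and DMSO (no toxicity), and curves were fitted and classified.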
ATXN viability: Viability Counterscreen for Primary qHTS for Inhibitors of ATXN expression | S2 cells (HEK-293 line with an ATXN2-luciferase reporter) viability, CellTiter-Fluor protease fluorescence, 24 h | Potency, µM (titrated, usually from 56.7 µM), hits mostly cytotoxic | actives 0.49% (n = 400,000) | AID 651635, 2014; also: nearly all actives have a fitted effect of over 40% in size
ATXN2 expr inh: Primary qHTS for Inhibitors of ATXN expression | HEK-293 ATXN2-luciferase reporter, luminescence, 24 h | Potency, µM (series often up to 57 µM), hits mostly inhibitors | actives 0.72% (n = 360,000); also: nearly all actives have a fitted effect of over 55% in size
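ATXN2-luciferase reporter cells (luciferase flanked by upstream and downstream ATXN2 gene portions) were treated 24 h at 37 °C with compounds at up to 57 uM. SteadyGlo luminescence gave expression; GF-AFC fluorescence gave viability.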
TGFb inhibitor: qHTS for Inhibitors of TGF-b; HepG2 CAGA-GFP TGF-b/SMAD3 reporter, GFP fluorescence, 18 h; TGF-beta stimulated, 500 pg/mL final; Potency, µM (series often up to 46.1 µM), most hits filed as inhibitors; actives 1.2% (n = 410,000); AID 588855, 2011; also: nearly all actives have a fitted effect of over 65% in size
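TGF-beta reporter screen: HEPG2 CAGA-GFP, 1% FBS, 500 pg/mL TGF-beta final, 18 h; per-cell GFP summed per well; curves fitted and categorized by class.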
HTT ATP protect: qHTS Multiplex Assay to Identify Dual Action Probes in a Cell Model of Huntington: Cytoprotection (ATP); PC12 HTT-Q103 induced, cytoprotection, ATP luminescence, 40 h; Potency, µM (doses to about 56.4 µM), usual class: activators; actives 0.14% (n = 230,000); AID 1471, 2008; also: nearly all actives have a fitted effect of over 45% in size
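Readout: ATPlite luminescence (ATP level). Model: stable PC12, inducible Htt exon1 Q103-GFP. Inducer: tebufenozide, 100 nM final. Compounds: dose series. No G418 in medium.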
HttQ103 aggreg: qHTS Multiplex Assay to Identify Dual Action Probes in a Cell Model of Huntington: Aggregate Formation (GFP) | actives 1.1% (n = 220,000) | PC12 HttQ103-GFP aggregates, Acumen cytometry, 40 h | Potency, µM (titrated, usually from 46.1 µM), hits mostly inhibitors | AID 1688, 2009; also: nearly all actives have a fitted effect of over 60% in size
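Inducible Q103 Huntingtin exon 1–GFP PC12 line, 1500 cells/well in phenol red free DMEM with 5% equine and 5% calf serum. Tebufenozide 100 nM induced expression; compounds titrated; aggregates quantified by cytometry.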
Numbers stand for hits; ! = repeats disagree; [ ] = remark or other dose. Calls follow the shape of the dose curve; as a rule, active = well fitted curve in the direction sought with a large enough effect; inconclusive = small, poorly fitted or top-dose-only effect, or another doubt; inactive = no such curve, though single readings can be large; an effect the other way counts as inactive or inconclusive.

`CC(C)(O)/C=C/C(=O)[C@](C)(O)C1[C@H](O)C[C@@]2(C)C3CC=C4C(C[C@H](O)[C@@H](O)C4(C)C)[C@]3(C)C(=O)C[C@]12C` (stereo partly specified) gave HepG2 tox inactive, ATXN viability inconclusive, ATXN2 expr inh inconclusive and TGFb inhibitor 0.71µM.
Screening CC1Sc2c(C(=O)O)c(=O)c3cc(F)c(N4CCNCC4)cc3n21 (stereo unspecified) returned ATXN viability inactive and ATXN2 expr inh inactive.
c1ccc(CCCN2CCN(CCOC(c3ccccc3)c3ccccc3)CC2)cc1 was read as HepG2 tox 11.2µM, ATXN viability inconclusive, ATXN2 expr inh 27.3µM!, TGFb inhibitor inconclusive and HTT ATP protect inconclusive.
For C=CCn1c(O)c(C(C)=NCc2cc(OC)cc(OC)c2)c(=O)[nH]c1=O the results were HepG2 tox 7.08µM, ATXN viability inactive, ATXN2 expr inh inconclusive, TGFb inhibitor inactive, HTT ATP protect inactive and HttQ103 aggreg inactive.
`CNC(=O)N1N=C(c2ccc(N)cc2)c2cc3c(cc2CC1C)OCO3` (stereo unspecified) gave ATXN2 expr inh inactive.
Screening O=C1NC(=O)N(c2ccccc2)C(=O)/C1=C\C=C\c1ccccc1 returned HepG2 tox inactive, ATXN viability 14.1µM, ATXN2 expr inh 14.1µM, TGFb inhibitor 7.08µM, HTT ATP protect inactive[10 µM] and HttQ103 aggreg inactive[9.22 µM].
CSc1ccccc1C(=O)C1CCCN(Cc2ccccn2)C1 (stereo unspecified) was read as HepG2 tox inactive, ATXN viability inactive, ATXN2 expr inh inactive, TGFb inhibitor inactive, HTT ATP protect inactive[10 µM] and HttQ103 aggreg inactive[9.22 µM].
Cc1c(NS(=O)(=O)c2ccccc2)ccc([N+](=O)[O-])c1Cl was read as HepG2 tox inactive, ATXN viability inconclusive, ATXN2 expr inh inconclusive and TGFb inhibitor 11.2µM.
Screening CCOc1cccc(CC(=O)NCc2ccc3c(c2)CCN3C(=O)c2cccc(C)c2)c1OCC returned HepG2 tox inactive, ATXN viability 28µM, ATXN2 expr inh inconclusive and TGFb inhibitor inconclusive.
For NC(Cc1ccc(Cl)cc1)c1csc(Nc2cnccn2)n1 (stereo unspecified) the results were HepG2 tox inactive, ATXN viability inconclusive, ATXN2 expr inh inconclusive and TGFb inhibitor inactive.
C=C1C(=O)O[C@@H]2C[C@@H](C)[C@H]3C=CC(=O)[C@]3(O)C[C@@H]12 was read as HepG2 tox inactive, ATXN2 expr inh inconclusive, TGFb inhibitor 13µM, HTT ATP protect inactive[10 µM] and HttQ103 aggreg inactive[9.22 µM].
`Cc1ccccc1CN1CCN(C(=O)Cc2ccccc2)CC1` gave HepG2 tox inactive, ATXN viability inactive, ATXN2 expr inh inactive and TGFb inhibitor inactive.
`CCC(C)C(=O)OC1C(O)C2C(CN3CC(C)CCC3[C@]2(C)O)C2C[C@]34O[C@@]5(O)C(OC(=O)C(C)(O)CC)CCC3(C)C5C(OC(C)=O)C(OC(C)=O)C4[C@@]21O` (stereo partly specified) gave HTT ATP protect 1.41µM.
For Fc1ccc(C(OCCN2CCCC2)c2ccc(F)cc2)cc1 the results were HepG2 tox inactive, ATXN viability inactive, ATXN2 expr inh inactive, TGFb inhibitor inactive, HTT ATP protect inactive[10 µM] and HttQ103 aggreg inactive.
Cc1ccc(NP(=O)(Oc2ccccc2F)Oc2ccccc2F)cc1 was read as HepG2 tox inactive, ATXN viability inconclusive, ATXN2 expr inh inactive, TGFb inhibitor inconclusive, HTT ATP protect inactive and HttQ103 aggreg inactive.
Screening CC[C@]1(O)CC(O[C@@H]2CC(N(C)C)C(O)C(C)O2)c2c(cc3c(c2O)C(=O)c2c(O)cccc2C3=O)C1C(=O)OC (stereo partly specified) returned HTT ATP protect inactive.
COC1=C[C@H]2[C@@H]3Cc4ccc(OC)c(O)c4[C@@]2(CCN3C)CC1=O was read as HTT ATP protect inactive.
Screening C[n+]1c(-c2ccccc2)c2cc(N)ccc2c2ccc(N)cc21 returned HepG2 tox inactive, ATXN viability 16µM, ATXN2 expr inh 7.1µM and TGFb inhibitor 4.5µM.
`O=C1NC(=O)N(Cc2ccc(F)cc2)C(=O)/C1=C\C=C\c1ccco1` gave HepG2 tox inactive, ATXN viability inconclusive, ATXN2 expr inh inconclusive, TGFb inhibitor inconclusive, HTT ATP protect inactive[10 µM] and HttQ103 aggreg inactive[9.22 µM].
CCOc1ccccc1NC(=O)NCc1ccc2c(c1)CCN2C(=O)c1ccccc1 was read as HepG2 tox inactive and TGFb inhibitor inconclusive.
Screening COc1ccc(OCC(=O)N2CCN(Cc3c[nH]c4ccccc34)CC2)cc1 returned HepG2 tox inactive, ATXN viability inactive, ATXN2 expr inh inactive, TGFb inhibitor inactive, HTT ATP protect inactive[10 µM] and HttQ103 aggreg 11µM.
`O=C(Cc1ccccc1)N1CCN(Cc2c[nH]c3ccccc23)CC1` gave HepG2 tox inactive, ATXN viability inactive, ATXN2 expr inh inactive, TGFb inhibitor inactive, HTT ATP protect inactive[10 µM] and HttQ103 aggreg 13µM.
`COc1cccc(NP(=O)(Oc2ccccc2)Oc2ccccc2)c1` gave HepG2 tox inactive, ATXN viability inactive, ATXN2 expr inh inactive, TGFb inhibitor 18µM, HTT ATP protect inactive[10 µM] and HttQ103 aggreg inactive.
For O=C(Oc1ccc([N+](=O)[O-])cc1)N1CCN(Cc2cccc(Oc3ccccc3)c2)CC1 the results were ATXN2 expr inh inactive.
`Cc1cc2c(C(C)C)c(O)c(O)c(C=O)c2c(O)c1-c1c(C)cc2c(C(C)C)c(O)c(O)c(C=O)c2c1O` gave HepG2 tox 1.41µM, ATXN viability 25.1µM, ATXN2 expr inh inconclusive, TGFb inhibitor 1.12µM, HTT ATP protect inactive[1.9 µM] and HttQ103 aggreg inconclusive.
`CCOc1ccc(S(=O)(=O)NCCc2sc3nc(-c4ccc(C)cc4)nn3c2C)cc1` gave HepG2 tox inactive and TGFb inhibitor 14µM.
`O=C(c1ccc(Cl)cc1)C1CCCN(Cc2cccc3cnccc23)C1` (stereo unspecified) gave HepG2 tox inactive, ATXN viability inconclusive, TGFb inhibitor inconclusive, HTT ATP protect inactive and HttQ103 aggreg 20µM.
`c1ccc(-c2nn(-c3ccccc3)[n+](-c3ccccc3)n2)cc1` gave HepG2 tox inactive, ATXN viability inconclusive, ATXN2 expr inh inconclusive and TGFb inhibitor 10µM.
For C[C@H]1[C@@H]2Cc3ccc(O)cc3[C@@]1(C)CCN2C the results were ATXN viability inconclusive and ATXN2 expr inh inactive.
CC(C)c1ccc(N2C(=O)NC(=O)/C(=C/C=C/c3ccco3)C2=O)cc1 was read as HepG2 tox inactive, ATXN2 expr inh 28.2µM, TGFb inhibitor inconclusive and HttQ103 aggreg inconclusive.
